Results reported in PubChem BioAssay (NCATS).
Where “and” joins values, the source holds several entries; their conditions need not be identical. Equal entries are not always repeated. Inconclusive results are not listed. A number with no mark means an inactive call. Calls of active or inactive are those of the source. The call rests on the fitted dose curve; in most records, active means well fitted activation curve with a large enough effect; inconclusive means small, poorly fitted or top-dose-only effect; inactive means no such curve, though single readings can be large or run the other way.

Target: Cellular tumor antigen p53 (Homo sapiens) (UniProt P04637)
Sequence (P04637 whole entry, looked up): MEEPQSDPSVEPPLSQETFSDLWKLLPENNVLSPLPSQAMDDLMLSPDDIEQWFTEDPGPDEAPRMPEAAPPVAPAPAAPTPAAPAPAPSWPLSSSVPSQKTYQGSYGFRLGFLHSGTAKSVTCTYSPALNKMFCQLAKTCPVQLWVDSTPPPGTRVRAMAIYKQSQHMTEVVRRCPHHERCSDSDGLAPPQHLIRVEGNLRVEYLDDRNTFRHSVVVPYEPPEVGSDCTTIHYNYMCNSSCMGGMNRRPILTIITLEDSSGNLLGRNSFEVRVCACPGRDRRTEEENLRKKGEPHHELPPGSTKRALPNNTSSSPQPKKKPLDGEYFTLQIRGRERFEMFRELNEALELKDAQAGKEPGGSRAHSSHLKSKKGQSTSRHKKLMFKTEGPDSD
Assay: Primary qHTS for small molecule compounds that upregulate eGFP-tagged delta133p53alpha (in N-terminal) cells. (AID 2060322); further: nearly all actives have a fitted effect of over 75% in size;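 on activation: series mostly up to about 56 µM; 0% = DMSO vehicle and 100% = reference activator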
Details: NCI-H358 eGFP-delta133p53alpha fluorescence, 24 h; activation: hits give high values
Method in brief: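 NCI-H358 cells pre-induced 24 h with 10 ng/ml doxycycline to express N-terminal eGFP-delta133p53alpha, then dosed 24 h at 37C without doxycycline; fixed, Hoechst-stained, GFP intensity by laser scanning cytometry, normalized to DMSO (0%) and 57.5 uM 5-azacytidine (100%).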
Potency means the concentration at half of the fitted maximal effect.

Compared with `Cc1cc(C)c2c(N)c(C(=O)NCc3ccc(Cl)cc3)sc2n1`, `Cn1c(N2CCCCS2(=O)=O)nc(C(=O)NCc2ccc(F)cc2)c(O)c1=O` is lower in activation: 13.4% for the first, 0.955% for the second.

Going from `OC[C@H]1O[C@@H](Oc2ccc(O)c3cccc(O)c23)[C@H](O)[C@@H](O)[C@@H]1O` to `CC(=O)c1c(C)cccc1O[C@@H]1O[C@H](CO)[C@@H](O)[C@H](O)[C@H]1O`, the activation rises from -13% to 13%.

First: COc1cc2c(cc1NS(=O)(=O)c1ccc(Br)cc1C)n(C)c(=O)n2C
Second: Cc1c(C)c(NCC(=O)N(C)C2CCN(Cc3ccc(C(N)=O)cc3)CC2)c(C)c(C)c1N
The activation of the first is lower: -22.3% for the first, 1.43% for the second.

First: CN(C)c1ccc(NC(=O)NS(=O)(=O)c2ccc(Cl)cc2)cc1
Second: O=C(Nc1ccc(S(=O)(=O)C(F)(F)F)cc1)C1=CCN(c2ncccc2C(F)(F)F)CC1
The activation of the first is higher: -1.67% for the first, -1.91% for the second.

First: CCOC(=O)N1CCC(CN(Cc2ccc(Cl)cc2)Cc2ccc([N+](=O)[O-])s2)C1 (centres undefined)
Second: COC(CCc1ccc(O)cc1)CC(=O)CCc1ccc(O)cc1 (centres undefined)
The activation of the first is lower: 6.21% for the first, 7.63% for the second.

Going from `Cc1c(-c2ccc3c(c2)OCO3)oc2ccc(C(O)C(C)O)cc12` (centres undefined) to `COc1cc(C2c3cc4c(c(O)c3CC(CO)C2C(=O)O)OCO4)cc(OC)c1O` (centres undefined), the activation rises from -8.4% to 9.82%.

Going from `COc1c(C(C)C)c(O)c(O)c2c1C(OC)[C@H]1OC(=O)[C@@]23CCCC(C)(C)[C@H]13` (some centres undefined) to `CC1(C)C(O)CCC2(C)C1C(O)C=C1COC(=O)C12O` (centres undefined), the activation rises from -1.79% to 3.82%.

First: OC[C@H]1O[C@@H](Oc2cc(O)cc(-c3cc4ccc(O[C@@H]5O[C@H](CO)[C@@H](O)[C@H](O)[C@H]5O)cc4o3)c2)[C@H](O)[C@@H](O)[C@@H]1O
Second: OCC1OC(Oc2cc(O)cc(/C=C/c3ccc(OC4OC(CO)C(O)C(O)C4O)cc3O)c2)C(O)C(O)C1O (centres undefined)
The activation of the first is lower: -14.3% for the first, -9.16% for the second.

First: CO[C@]1(NC(=O)CSC(F)F)C(=O)N2C(C(=O)O)=C(CSc3nnnn3CCO)CO[C@H]21
Second: CC(NC(=O)CC(=O)O)c1nc2ccccc2c(=O)[nH]1 (centres undefined)
The activation of the first is lower: -7.53% for the first, -5.36% for the second.

Going from `CC(C)c1ccc2c(c1)CCC1[C@](C)(C(=O)O)CCC[C@]21C` (some centres undefined) to `CC1=CCC2C(C)(CO)CCCC2(CO)C1CO` (centres undefined), the activation falls from 9.82% to -19.8%.

Going from `O=C(OC[C@H]1O[C@@H](Oc2ccccc2CO)[C@H](O)[C@@H](O)[C@@H]1O)c1ccccc1` to `O=C(/C=C/c1ccccc1)O[C@@H]1[C@@H](CO)O[C@@](CO)(O[C@H]2O[C@H](CO)[C@@H](O)[C@H](O)[C@H]2O)[C@H]1O`, the activation falls from 7.63% to -26%.

Compared with `CC(CNS(=O)(=O)C(C)C)c1ccc(-c2ccc(C#N)cc2)cc1` (centres undefined), `NC(=O)[C@@H]1CC[C@H](c2ccc(OCc3ccccc3F)cc2)N1` is lower in activation: -9% for the first, -11.6% for the second.

First: O=C(NNc1ccccc1)c1ccncc1
Second: O=C(O)c1cc(-c2c(-c3ccccc3)nn3ccccc23)n[nH]c1=O
The activation of the first is lower: -8.33% for the first, -0.333% for the second.

First: COC(=O)C[C@H]1[C@]2(C)C3=C(C)[C@H](c4ccoc4)C[C@H]3O[C@@H]2[C@H](OC(C)=O)C2[C@](C)(C(=O)OC)C=CC(=O)[C@@]21C (some centres undefined)
Second: COc1cc(/C=C/C(=O)O[C@H]2[C@H](O)[C@@H](CO)O[C@@]2(CO)O[C@H]2O[C@H](COC(=O)c3ccc(O)cc3)[C@@H](O)[C@H](O)[C@H]2O)cc(OC)c1OC
The activation of the first is higher: 11.6% for the first, -19.8% for the second.

First: COc1ccc(/C=C/C(=O)O[C@@H]2[C@@H](O)[C@@H](O)[C@H](O[C@@H]3C=C(CO)[C@H]4[C@H](O[C@@H]5O[C@H](CO)[C@@H](O)[C@H](O)[C@H]5O)OC=C[C@H]43)O[C@H]2C)cc1O
Second: O=C(/C=C/c1ccc(O)c(O)c1)O[C@@H]1[C@@H](O)[C@H](OC2CCCCC2O)O[C@H](CO)[C@H]1O (some centres undefined)
The activation of the first is lower: -6.87% for the first, 2.29% for the second.

First: Cc1c(Cc2ccc3ccccc3n2)c2cc(F)ccc2n1CC(=O)O
Second: COc1cc(C2OCC3C(c4ccc(OC5OC(CO)C(O)C(O)C5O)c(OC)c4)OCC23)ccc1O (centres undefined)
The activation of the first is higher: -10% for the first, -24.4% for the second.

Compared with `COc1cc([C@H]2OC[C@](O)(Cc3ccc(O[C@@H]4O[C@H](CO)[C@@H](O)[C@H](O)[C@H]4O)c(OC)c3)[C@@H]2CO)ccc1O`, `CC1=C(CCC(C)O[C@@H]2O[C@H](CO)[C@@H](O)[C@H](O)[C@H]2O)C(C)(C)CCC1=O` (some centres undefined) is lower in activation: -1.53% for the first, -16.8% for the second.

In the case of `CC1CCC2C(C(=O)O)=COC(O[C@@H]3O[C@H](CO)[C@@H](O)[C@H](O)[C@H]3O)C12` (some centres undefined), the activation is reported as -3.57%.

With `COc1cc(N2CCOCC2)ccc1Nc1ncc(F)c(Nc2ccccc2NS(C)(=O)=O)n1` the Potency was 9.53 µM (active).
In the case of `C=C[C@H]1C(O[C@@H]2O[C@H](CO)[C@@H](O)[C@H](O)[C@H]2O)OC=C2C(=O)N3CCc4c([nH]c5ccccc45)C3CC21` (some centres undefined), the Potency is reported as 5.22 µM (active).

With `COc1c(C)c(C(=O)c2ccc(N)c(C(=O)O)c2)n2ccccc12` the activation was 10% and 14.3%.
For `Oc1ccc(O)cc1`, the activation was 17.5% and -0.402%.
